Measurements: PubChem BioAssay AID504832 (National Center for Advancing Translational Sciences (NCATS), 2011)
The campaign covered roughly 310,000 compounds. About 18,000 (5.8%) were called active. Inconclusive results (about 22%) are left out. Calls come from the whole dose curve; as a rule, active = well fitted inhibition curve with a large enough effect; inconclusive = small, poorly fitted or top-dose-only effect, or another doubt; inactive = no such curve, though single readings can be large or run the other way. Shown is part of a subset that was picked to be rich in actives.

Assay: Primary qHTS for delayed death inhibitors of the malarial parasite plastid, 48 hour incubation
Conditions: P. falciparum luciferase growth in erythrocytes; series mostly up to 28.7 µM; activity change, negative = inhibition: at the top concentration
Method in brief: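 Growth was read as firefly luciferase luminescence after a 48 h, 37 C, 5% CO2 exposure of compounds to reporter-bearing P. falciparum cultures (0.1% parasitemia, 2% hematocrit final) in Albumax-supplemented RPMI 1640.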
% is set by controls: 0 for no effect and ±100 for the full control effect; potency is the fitted concentration of half-maximal effect.

Row | SMILES | activity change, negative = inhibition | Potency
1 | CCOC(=O)c1c(S(=O)(=O)Nc2cccc(Cl)c2)c(C)n(C)c1C | -8.53% (inactive) | –
2 | C/C(=N/NC(=O)CN1CCN(S(=O)(=O)c2ccc(Br)cc2)CC1)c1ccncc1 | 0% (inactive) | –
3 | COc1cccc(N2CC(NS(=O)(=O)c3cccs3)CC2=O)c1 (configuration not stated) | 3.72% (inactive) | –
4 | O=C(CSc1nnc(-c2cccs2)n1-c1ccccc1)N1CCN(C(=O)c2ccco2)CC1 | -13.2% (inactive) | –
5 | Clc1ccc(N/N=C/c2cccs2)nn1 | 51.7% (inactive) | –
6 | Cc1ccc(S(=O)(=O)NCCC(=O)NC2CCN(Cc3ccccc3)CC2)cc1 | -18.6% (inactive) | –
7 | CC(=O)Nc1ccc(S(=O)(=O)N2CCC(C(=O)N[C@@H](Cc3ccccc3)C(=O)O)CC2)cc1 | 15.3% (inactive) | –
8 | COC(=O)c1sc(N2CCN(Cc3ccccc3)CC2)nc1N | -6.08% [at 0.00184 µM] (inactive) | –
9 | O=C(NCc1cc(F)cc(C(F)(F)F)c1)C1CCC(=O)N(C2CCCC2)C1 (configuration not stated) | -11.5% (inactive) | –
10 | CCOc1ccc(NC(=O)COC(=O)C2CCC(=O)N2)c([N+](=O)[O-])c1 (configuration not stated) | -2.02% (inactive) | –
11 | CN(C)Cc1ccccc1C1(O)c2ccccc2CSc2ccccc21 (configuration not stated) | 0% (inactive) | –
12 | O=C(CN1CCOC1=O)N1CCCC(Nc2ccc(F)c(F)c2)C1 (configuration not stated) | 0.222% (inactive) | –
13 | COc1ccc(CCN(C)C(=O)C2CCCN(Cc3ccc(OC)c(OC)c3)C2)cc1OC (configuration not stated) | -7.1% (inactive) | –
14 | O=C(c1c(F)cccc1F)N1CCN(c2ncc(Br)cn2)CC1 | 18.2% (inactive) | –
15 | CCCc1ccc(OCC(O)CN2CCN(CCO)CC2)cc1 (configuration not stated) | 5.68% (inactive) | –
16 | CC1CCc2[nH]c3ccc(C(=O)N(C)CC(=O)Nc4cccc(F)c4)cc3c2C1 (configuration not stated) | -27.2% (inactive) | –
17 | Cc1cc(C(=O)COC(=O)c2cccs2)c(C)n1-c1c(C)n(C)n(-c2ccccc2)c1=O | 15.2% (inactive) | –
18 | COc1ccc([C@@H]2[C@@H]3C(=O)N(C(C)(C)C)C(=O)[C@@H]3[C@]3(Cc4ccccc4)C(=O)N(c4cccc(Br)c4)C(=O)N23)cc1 | – | 2.62 µM (active)
19 | CC(OC(=O)c1ccc(S(=O)(=O)N2CCOCC2)cc1)c1ccccc1 (configuration not stated) | -3.14% (inactive) | –
20 | COc1ccc(Cl)cc1NC(=O)CCN1CCOCC1 | -10.9% (inactive) | –
21 | O=C(CNc1ccccc1N1CCCC1=O)Nc1cc(Cl)ccc1-n1cncn1 | -5.66% (inactive) | –
22 | CN(C(=O)COC(=O)Cn1cnc2c1c(=O)n(C)c(=O)n2C)C1(C#N)CCCCC1 | 22.8% (inactive) | –
23 | CC(C)[C@H](NC(=O)N1CCn2c1nc1ccccc12)C(=O)NCc1ccc2c(c1)OCO2 | -9.51% (inactive) | –
24 | CC1=NCCN1S(=O)(=O)c1cccc([N+](=O)[O-])c1 | 58.3% (inactive) | –
25 | Clc1ccc(C(Cn2ccnc2)OCc2ccsc2Cl)c(Cl)c1 (configuration not stated) | – | 4.26 µM (active)

Row | SMILES | activity change, negative = inhibition | Potency
26 | CCCc1ccc(C(=O)COC(=O)CN2C(=O)NC3(CCCCC3C)C2=O)cc1 (configuration not stated) | -24.2% (inactive) | –
27 | CCn1c(=O)c2ccccc2n(CC(=O)N2CCCc3ccccc32)c1=O | -13.9% (inactive) | –
28 | COc1ccc(OC)c(-c2csc(NC(=O)COC(=O)C3CC3)n2)c1 | 9.21% (inactive) | –
29 | COc1ccc(CCNCc2c(-c3ccccc3)n(C)c3ccccc23)cc1 | – | 11.7 µM (active)
30 | O=C(CSC1=NS(=O)(=O)c2cc(F)ccc2N1)Nc1ccccc1F | 13.4% (inactive) | –
31 | Cc1sc(NC(=O)C2=COCCO2)c(C#N)c1C | 82.8% (inactive) | –
32 | O=c1c2ccccc2oc2nc3n(c(=O)c12)CCCS3 | -4.62% (inactive) | –
33 | Cc1ccc(OCCCC(=O)Nc2ccc(S(=O)(=O)Nc3cc(C)nc(C)n3)cc2)cc1 | -5.9% (inactive) | –
34 | Cn1c(=N)n(CC(O)c2ccccc2)c2ccccc21 (configuration not stated) | 80.1% (inactive) | –
35 | C/C(=N\NC(=O)Cc1ccc(Cl)cc1)c1ccccn1 | – | 1.47 µM (active)
36 | O=C(NCCNc1ccccc1[N+](=O)[O-])c1ccccc1F | 192% (inactive) | –
37 | CCOC(CNC(=O)C1CCN(S(=O)(=O)c2ccc3nc4c(c(C(=O)O)c3c2)CC(C)CC4)CC1)OCC (configuration not stated) | 8.14% (inactive) | –
38 | CC(C)C[C@H](NC(=O)N1CC(=O)Nc2ccccc21)C(=O)N[C@H](Cc1ccccc1)C(=O)O | -23.2% (inactive) | –
39 | CCn1c(SCC(=O)NC2CC2)nnc1-c1ccncc1 | -1.37% (inactive) | –
40 | Cc1ccc(S(=O)(=O)N2CCOCC2)cc1NC(=O)COC(=O)c1cnccn1 | 10.8% (inactive) | –
41 | CCn1cc(CN2CCC(n3nccc3NC(=O)CCCc3ccccc3)CC2)c(C)n1 | – | inactive
42 | COc1ccc(C2=NN(C(=O)CCC(=O)O)C(c3cccs3)C2)cc1OC (configuration not stated) | -8.8% (inactive) | –
43 | CC1CN(C(=O)COC(=O)c2cccc(NS(=O)(=O)c3ccccc3)c2)CC(C)O1 (configuration not stated) | 15% (inactive) | –
44 | CCCN1CCN(C(=O)CCCNC(=O)c2ccc(Cl)cc2)CC1 | -0.322% (inactive) | –
45 | Cc1cc(C)cc(OCC(=O)NCc2cc(C)nc3ccccc23)c1 | -3.96% (inactive) | –
46 | CCC(C)(C)n1nnnc1C(c1cccs1)N1CCN(c2nc3ccccc3s2)CC1 (configuration not stated) | – | 11.7 µM (active)
47 | Cc1cc(C)n(S(=O)(=O)c2cccc([N+](=O)[O-])c2)n1 | 0.663% (inactive) | –
48 | C=CCNC(=O)c1ccccc1SCc1c(C)noc1C | 18.5% (inactive) | –
49 | O=C1CCCN1C(=O)COc1ccc([N+](=O)[O-])cc1 | 3.07% (inactive) | –
50 | Cc1cccc(NC(=O)c2sc3nc4c(c(-c5ccco5)c3c2N)CCC4)c1 | – | 2.08 µM (active)

Row | SMILES | activity change, negative = inhibition | Potency
51 | CC(=O)Nc1ccc(NC(=O)CSC2=NS(=O)(=O)c3ccccc3N2)cc1 | 1.84% (inactive) | –
52 | N#CC1=C(SCc2ccccc2)NC(=O)C(C#N)C12CCCC2 (configuration not stated) | 5.15% (inactive) | –
53 | Cc1ccc2nc(N3CCN(C(=O)c4ccco4)CC3)sc2c1 | 41% (inactive) | –
54 | O=C(Nc1cccc(-n2cnnn2)c1)c1cccnc1 | 18.8% (inactive) | –
55 | CC(C)C(c1nnnn1C1CCCCC1)N1CCN(C(=O)c2ccco2)CC1 (configuration not stated) | -21.3% (inactive) | –
56 | Brc1ccc(Nc2c3c(nc4ncnn24)CCC3)cc1 | – | 0.586 µM (active)
57 | Cc1ccc(Cl)cc1N1CCN(C(=O)c2cccc3c(=O)c(C)c(-c4ccccc4)oc23)CC1 | – | 9.28 µM (active)
58 | CC(CCN1CCN=C1N(C)C)c1ccccc1 (configuration not stated) | -8.95% (inactive) | –
59 | CN(c1ccccc1)S(=O)(=O)c1cccc(NC(=O)Cc2ccc(Cl)cc2)c1 | – | 11.7 µM (active)
60 | COC(=O)c1ccc(CSc2nc3ccccc3c(=O)n2-c2cccc(OC)c2)o1 | – | 13.1 µM (active)
61 | COc1ccc(NC(=O)CCn2ccnc2)c(OC)c1 | 2.35% (inactive) | –
62 | COc1ccc(CCNS(=O)(=O)c2ccc(C(=O)NCc3ccco3)cc2)cc1OC | -3.53% (inactive) | –
63 | CCOC(=O)c1sc2nc(SC)nc(-c3ccccc3)c2c1N | 10.1% (inactive) | –
64 | Cn1c(=O)n(C)c2cc(C(=O)Nc3ccc(Br)cc3)ccc21 | -47.9% (inactive) | –
65 | Cc1ccc(N2C(=O)CC(Nc3cccc4ccccc34)C2=O)cc1 (configuration not stated) | 18.2% (inactive) | –
66 | COc1ccc(-c2nnc(NC(=O)CS(=O)(=O)c3ccc(Cl)cc3)o2)c(OC)c1 | 20.3% (inactive) | –
67 | COc1ccc(OCCNC(=O)c2cc(C3CC3)nc3c2cnn3C(C)C)cc1 | – | 13.1 µM (active)
68 | CCOc1ccc(N(C(=O)c2snc(C(N)=O)c2N)C(C(=O)NCC2CCCO2)c2c[nH]c3ccccc23)cc1 (configuration not stated) | – | 5.22 µM (active)
69 | COc1cc(-c2cc(C(=O)OCC(=O)Nc3ccc4c(c3)OCO4)c3ccccc3n2)cc(OC)c1OC | 0.182% (inactive) | –
70 | Cc1ccc(C)c(NC(=O)c2ccc3nccnc3c2)c1 | 39.5% (inactive) | –
71 | Cc1ccc(S(=O)(=O)N(C)C)cc1NC(=O)CN1c2cccc3cccc(c23)S1(=O)=O | – | 13.1 µM (active)
72 | O=C(NC(=S)N1CCCCC1c1cccnc1)c1ccccc1 (configuration not stated) | 0.637% (inactive) | –
73 | COc1ccc(NC(=S)NCc2cccs2)c(OC)c1 | -9.21% (inactive) | –
74 | COc1ccc(NC(=O)c2cccc(Cl)c2)c[n+]1[O-] | -14.8% (inactive) | –
75 | COc1ccccc1CSc1nc2ccccc2[nH]1 | 9.15% (inactive) | –

Row | SMILES | activity change, negative = inhibition | Potency
76 | COc1ccc(C(=O)N2CCCN(C)CC2)c(OC)c1 | -12.5% (inactive) | –
77 | Cc1c(C(C)(C)O)[nH]c2ccc(C#N)cc12 | 25.6% (inactive) | –
78 | Oc1ccccc1N1CCN(c2ncnc3sc(-c4ccccc4)cc23)CC1 | – | 13.1 µM (active)
79 | CC(=O)c1ccc(N2Cc3ccccc3C2)cc1 | 140% (inactive) | –
80 | COc1ccc(C)cc1NC(=O)CSc1nnc(CC(=O)Nc2ccccc2F)n1C | -53.1% (inactive) | –
81 | Cc1ccc2nc(N(CCN(C)C)C(=O)C3=COCCO3)sc2c1 | 19.2% (inactive) | –
82 | CN(CC(=O)Nc1cccc(F)c1)C(=O)CC1CCCC1 | -5.39% (inactive) | –
83 | COc1cc(OC)c(C(=O)OCC(=O)N2CC(=O)Nc3ccccc32)cc1OC | -1.21% (inactive) | –
84 | Cc1cc(C)c(C#N)c(SCc2ccccc2C(=O)O)n1 | 31.1% (inactive) | –
85 | COc1cc(F)c(C2=CC(=O)CC(C)(C)C2)cc1F | 28.7% (inactive) | –
86 | O=C(CNC(=O)c1ccc(F)cc1)c1ccccc1 | 138% (inactive) | –
87 | O=C(N[C@@H](Cc1ccccc1)C(=O)OCc1ccccc1)c1nc[nH]c1C(=O)N[C@@H](Cc1ccccc1)C(=O)OCc1ccccc1 | 25.2% (inactive) | –
88 | CCC(=O)Nc1nc2ccccc2n1Cc1ccccc1C | – | 1.47 µM (active)
89 | CCCOc1ccc(C(=O)C(CCC(CNCC)C(=O)c2ccc(OCCC)cc2)CNCC)cc1 (configuration not stated) | – | 1.85 µM (active)
90 | O=C(NCCc1ccco1)C(=O)NCCC1CCCCN1S(=O)(=O)c1ccccc1 (configuration not stated) | -21.1% (inactive) | –
91 | CCOC(=O)c1c(-c2ccccc2)oc2ccc(OC(=O)N(C)C)cc12 | -29.3% (inactive) | –
92 | COc1cc([C@H](Cc2ccccc2)NC(C)=O)oc(=O)c1 | – | 9.28 µM (active)
93 | CCOC(=O)CCCNC(=O)COC(=O)/C=C/c1ccc2c(c1)OCO2 | 397% (inactive) | –
94 | CCc1ccc(N2CC(C(=O)N3CCCCCC3)CC2=O)cc1 (configuration not stated) | 15.9% (inactive) | –
95 | OC(Cn1c2ccccc2c2ccccc21)C[n+]1ccccc1 (configuration not stated) | – | 7.38 µM (active)
96 | O=C(CCCn1c(=O)[nH]c2cc(Cl)ccc2c1=O)NCCN1CCN(c2ccccc2)CC1 | 6.68% (inactive) | –
97 | CC(C)c1nnc(NC(=O)CCC(=O)N2CCN(c3cccc(Cl)c3)CC2)s1 | 6.01% (inactive) | –
